High-throughput results deposited in PubChem by several laboratories.
This is a sample that favours compounds with a hit; in the whole collection about 4.7% have one here.
UBC9 SUMO inh = inhibitors of in vitro SUMOylation cascade, primary screen, biochemical, HTRF, uHTS; HTRF SUMOylation assay, SAE1/SAE2 + UBC9; inhibition, % at 35 µM; SUMO-conjugating enzyme UBC9 (Homo sapiens), P63279; AID 2006, 2009; 290,000 tested, 0.36% active; in the data active = inhibition above about 50%, passing the limit was not always enough; inconclusive = no clear call, values can overlap the other calls
Target sequence (P63279 whole entry, looked up): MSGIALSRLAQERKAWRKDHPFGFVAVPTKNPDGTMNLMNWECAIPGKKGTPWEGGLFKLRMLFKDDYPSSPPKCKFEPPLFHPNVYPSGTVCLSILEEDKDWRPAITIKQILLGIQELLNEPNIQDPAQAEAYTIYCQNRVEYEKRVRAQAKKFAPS
eIF4H inh = human eIF4H binding inhibitors, primary screen, translation initiation inhibitor project, biochemical, uHTS, fluorescence polarization. inhibition, % at 35 µM. Eukaryotic translation initiation factor 4H (Homo sapiens), Q15056. 290,000 tested, 0.94% active. eIF4H fluorescence polarization binding assay;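 note: calls also rest on retests at 20 µM and on dose response follow-up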
PABP polyA inh = PABP poly(A) RNA binding inhibitors, primary screen, biochemical, fluorescence polarization, uHTS. Polyadenylate-binding protein 1 (Homo sapiens), P11940. inhibition, % at 35 µM. 290,000 tested, 1% active;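 note: calls also rest on retests at 20 µM and on dose response follow-up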
MLLE-PAM2 inh = inhibitors of PABP1 MLLE–PAM2 peptide binding, primary screen, biochemical, fluorescence polarization, FITC-PAM2, GST-MLLE; Polyadenylate-binding protein 1 (Homo sapiens), P11940; inhibition, % at 20 µM; 360,000 tested, 0.36% active; AID 588489, 2011; in the data active = inhibition above about 35%, passing the limit was not always enough;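 note: plate controls were DMSO wells with GST-MLLE for no effect and wells lacking GST-MLLE protein for full effect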
Efflux pump mplx = inhibitors of Candida efflux pumps in yeast, primary screen, S. cerevisiae, Nile Red, multiplex; AID 485275, 2010; inhibition, % at 10 µM; 330,000 tested, 0.44% active; S. cerevisiae Candida pump triplex;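 active = plate passing quality check with inhibition over a set limit, or well fluorescence over plate mean plus 4 SD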;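 note: Nile Red retained in pooled yeast measured as flow cytometry median fluorescence; 0% = buffer negative control and 100% = Enniatin B positive control; higher means more Nile Red kept so more efflux inhibition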
ALR H2O2 inh = inhibitors of human ALR sulfhydryl oxidase, primary screen, biochemical, H2O2 detection, HRP-luminol luminescence, single point | FAD-linked sulfhydryl oxidase ALR (Homo sapiens), P55789 | purified ALR, DTT oxidation | inhibition, % (no concentration beside the values) | 290,000 tested, 3.8% active | AID 485317, 2010;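 active = mean replicate inhibition above about 79%, with every replicate also reaching it, limit read from the data; inconclusive = only one of the two criteria met; inactive = mean below limit and not every replicate reaching it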
Target sequence (P55789 whole entry, looked up): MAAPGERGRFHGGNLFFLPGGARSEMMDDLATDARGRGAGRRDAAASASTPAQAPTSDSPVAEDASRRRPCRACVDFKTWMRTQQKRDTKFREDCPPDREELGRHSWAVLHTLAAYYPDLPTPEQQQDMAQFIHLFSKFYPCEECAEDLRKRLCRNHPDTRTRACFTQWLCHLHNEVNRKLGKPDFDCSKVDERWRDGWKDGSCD
Numbers without * were called inactive; ? = inconclusive; . = not tested or not shown; + = active, no number. Unless noted, the rule behind the calls is not given here.

SMILES | UBC9 SUMO inh | eIF4H inh | PABP polyA inh | MLLE-PAM2 inh | Efflux pump mplx | ALR H2O2 inh
Oc1ccccc1CNc1cnc2ccccc2c1 | 4 | 14 | -17 | -1 | 0 | 86*
Nc1ncnc(N2CCOCC2)c1N | 17 | 87* | + | -1 | 0 | 36
CC(Sc1nc(-c2ccco2)nc2c1c(=O)n(C)c(=O)n2C)C(=O)O (stereo not given) | 34 | -5 | 2 | 15 | 0 | -2
Cc1cc(S(=O)(=O)NCc2ccncc2)c(C)cc1Br | 13 | -3 | -8 | -13 | 0 | 2
Cc1cccc2cc(-c3nc4ccc(C(=O)O)cc4[nH]3)c(=O)oc12 | ? | 65* | 43 | -8 | 0 | -24
O=[N+]([O-])c1cc(-c2ccccc2)cc([N+](=O)[O-])c1O | . | . | . | -6 | . | .
CCOC(=O)c1ccc(NC(=O)CSCc2ccco2)cc1 | -2 | 11 | 3 | 18 | 4 | 100*
CCOc1c(Br)cc(CNc2ccc(N3CCOCC3)cc2)cc1OC | 1 | -4 | -12 | 18 | 0 | 98*
Cc1cccn2cc(-c3ccc(S(=O)(=O)N4CCOCC4)cc3)nc12 | 56* | -7 | 10 | -7 | 0 | -3
COc1ccc(CCNC(=O)CS(=O)Cc2nc(-c3ccccc3F)oc2C)cc1OC (stereo not given) | 4 | -8 | 3 | 17 | 0 | 99*
CCOC(=O)NC(=O)/C(C#N)=C/c1ccc(N(C)C)cc1 | 10 | 77 | 44* | -139 | 0 | .
CC1(C)Cc2c(c(-c3ccccc3)[nH]c(=O)c2C#N)CS1 | 8 | 3 | 5 | 21 | 0 | 0
c1ccc(C2Nc3ccccc3C3OCCCC23)cc1 (stereo not given) | 6 | 1 | 3 | -3 | 0 | 99*
CCS(=O)(=O)C1=NN2C(=N)/C(=C\c3ccc(OC(=O)c4ccco4)c(Br)c3)C(=O)N=C2S1 | 19 | -6 | 8 | . | 0 | 34
CCCOC(c1ccccc1)(c1ccc(C(F)(F)F)cc1)C(Oc1nc(C)cc(C)n1)C(=O)O (stereo not given) | 4 | 5 | 6 | -11 | 0 | 96*
CCOC(=O)c1ccc(N2C(=O)[C@@H](c3ccccc3)[C@H]2c2ccccc2)cc1 | . | . | . | 1 | 0 | -3
Cc1ccc2c(=O)n3c(nc2c1)C(C)NC(=O)c1cccnc1-3 (stereo not given) | . | . | . | 1 | . | .
Cc1ccc(OCC(=O)Nc2nnc(S(=O)(=O)N3CCCCCC3)s2)cc1 | 14 | 66* | 3 | -13 | 0 | .
CNc1ccccc1-n1ccc(-c2ccccc2)n1 | -2 | 2 | 1 | 3 | 0 | 94*
Oc1c(N=Nc2nn[nH]n2)ccc2ccccc12 | . | . | . | 47* | . | .
COc1ccc(NC2CCCN(C(=O)CCOc3ccccc3)C2)cc1 (stereo not given) | 0 | -14 | -4 | 17 | 0 | 99*
Cc1[nH]n(-c2ccccc2)c(=O)c1C(C[N+](=O)[O-])c1ccc(F)cc1 (stereo not given) | 88* | -1 | -1 | 18 | 0 | .
Cc1nnc(N2C(=O)C(O)=C(C(=O)c3ccco3)C2c2ccc(C(C)(C)C)cc2)s1 (stereo not given) | 8 | 38 | 2 | 10 | 0 | 97*
CCCCNC(=O)CNC(=S)N(Cc1ccccc1F)C1CCCCC1 | 7 | -1 | 10 | -124 | 0 | .
O=C(Nc1ccc(S(=O)(=O)Nc2nccs2)cc1)c1nn(-c2ccccc2)ccc1=O | 35 | 77* | 44 | -36 | 0 | -7
SMILES | UBC9 SUMO inh | eIF4H inh | PABP polyA inh | MLLE-PAM2 inh | Efflux pump mplx | ALR H2O2 inh
Cc1[nH]n(-c2ccccc2)c(=O)c1/C=N/NC(=O)c1ccc(O)cc1O | 2 | 8 | 11 | -4 | 0 | .
O=C(O)c1cc(-c2ccco2)nc2ccccc12 | 20 | 82* | 60* | 53* | 0 | 56
O=C(Nc1cccc2ccccc12)c1ccc2sc([C@@H]3O[C@H](CO)[C@H](O)[C@H](O)[C@H]3O)nc2c1 | . | . | . | 2 | . | .
CC(=O)c1ccc(NC(=O)Nc2cccnc2)cc1 | 58* | 7 | -2 | -3 | 0 | -8
Nc1c(C(=O)NCc2ccc3c(c2)OCO3)c2nc3ccccc3nc2n1CCCN1CCOCC1 | 32 | -9 | 2 | -10 | 0 | 5
CNC[C@H]1Oc2ccc(NC(=O)Nc3ccccc3)cc2CC(=O)N([C@H](C)CO)C[C@H]1C | . | . | . | -20 | 1 | 4
Cc1[nH]n(-c2ccccc2)c(=O)c1C(c1ccccc1[N+](=O)[O-])C(C#N)C#N (stereo not given) | 10 | 0 | 7 | 20 | 0 | 37
O=C1NC(=S)S/C1=C/c1ccc(N2CCOCC2)o1 | 28 | 87* | 1.3* | -88 | 2 | 24
OCc1ccccc1SSc1ccccc1CO | . | . | . | 41* | 0 | 98*
CCN(CC)CCCNC(=O)c1cc2c(-c3ccc(Cl)cc3)nn(C)c2s1 | 31 | -3 | -4 | -3 | 0 | 94*
Cc1cc(/C=C(/C#N)C(=O)O)c(C)n1-c1cccc2ccccc12 | 6 | 0 | 10 | 0 | 0 | 96*
CCCCNC(=O)C1(C)CCN1C(=O)c1cccnc1Oc1ccccc1 (stereo not given) | . | . | . | 10 | . | .
Cc1c[nH]c2cccc(OCC(CNC(C)(C)C)OC(=O)c3ccccc3)c12 (stereo not given) | 10 | 1 | 10 | 6 | 0 | 81*
Nn1c(SCC(=O)NCCC2=CCCCC2)nnc1-c1cccnc1 | . | . | . | -26 | . | .
Cc1cc(C)c(O)c(NC(=S)NC(=O)Cc2ccccc2)c1 | 0 | -7 | 11 | 42* | 0 | .
O=C(CCN1C(=O)/C(=C/c2cccs2)SC1=S)Nc1ccc(O)cc1 | 22 | 54 | 50 | -32 | 0 | -21
COc1ccc(NC(=O)c2cc(C3CCCCN3S(C)(=O)=O)on2)c(C)c1 (stereo not given) | . | . | . | 6 | . | .
COc1ccc(S(=O)(=O)N2CCC(C(=O)NN3CCCCC3)CC2)cc1 | . | . | . | 5 | . | .
O=C(NC1CC1)c1cc(-c2ccco2)nc2ccccc12 | 41 | 98* | 82* | -7 | . | .
Cc1oc2c(c(C)cc3oc(=O)c(CC(=O)NCC(=O)NCC(=O)O)c(C)c32)c1C | 53* | 1 | 9 | -5 | 0 | 30
CC(=O)Nc1ccc(S(=O)(=O)NNC(=S)NCC2CCCO2)cc1 (stereo not given) | 11 | -9 | 4 | -29 | 0 | 90*
CC(NC(=O)C1CC1)C(c1cccs1)N1CCN(c2ccccc2)CC1 (stereo not given) | 10 | -2 | 3 | -4 | 0 | 99*
CCCNC(=O)COc1ccc(S(=O)(=O)Nc2ccc(C)cc2)cc1 | 2 | -4 | -4 | -6 | 0 | .
